Compound activity as filed in PubChem BioAssay.
Only some compounds are listed: those with a hit (about 7.4% of all), similar ones and a draw of the others.
Rab9 prom act: activates the Rab9 promoter. Huh7 Rab9 promoter-luciferase reporter, luminescence, 24 h. Potency, µM (top dose mostly 9.22 µM), for the others: at the highest dose activation, negative = inhibition, hits mostly activators. 2.8% of 320,000 active; also: % of control where 0% means no effect; nearly all actives have a fitted effect of over 60% in size
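Luciferase signal after 10 min detection reagent at ambient indicates Rab9 promoter upregulation; stably transfected Huh7 cells were treated 24 h with compound in DMSO at 37 °C, 5% CO2.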
SMN2 splice enh: SMN2 splice variant enhancement | HEK293 SMN2-luciferase splicing reporter, luminescence, 30-36 h | Potency, µM (series often up to 46.1 µM), inactives show at the highest dose activity change, positive = activation, actives largely listed as activators | 2.8% of 210,000 active; also: % of control where 0% means no effect; nearly all actives have a fitted effect of over 55% in size
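qHTS luciferase splicing reporter: luminescence rises when SMN2 exon 7 is included in transfected HEK293 cells. Compound exposure lasted 30-36 h at 37C, with 4.5 mM final sodium butyrate as control, followed by a ONE-Glo read.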
FLuc counter: inhibits or activates purified firefly luciferase, miR-21 counter-screen. P08659. purified FLuc, Km substrates, luminescence inhibition. Potency, µM (top dose mostly 57.5 µM), without a hit: top-dose activity change, negative = inhibition, usual class: inhibitors. 6.9% of 360,000 active. AID 588342;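 also: plate controls were vehicle for no effect and reference inhibitor for full effect; nearly all actives have a fitted effect of over 55% in size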
Target sequence (P08659 whole entry, looked up): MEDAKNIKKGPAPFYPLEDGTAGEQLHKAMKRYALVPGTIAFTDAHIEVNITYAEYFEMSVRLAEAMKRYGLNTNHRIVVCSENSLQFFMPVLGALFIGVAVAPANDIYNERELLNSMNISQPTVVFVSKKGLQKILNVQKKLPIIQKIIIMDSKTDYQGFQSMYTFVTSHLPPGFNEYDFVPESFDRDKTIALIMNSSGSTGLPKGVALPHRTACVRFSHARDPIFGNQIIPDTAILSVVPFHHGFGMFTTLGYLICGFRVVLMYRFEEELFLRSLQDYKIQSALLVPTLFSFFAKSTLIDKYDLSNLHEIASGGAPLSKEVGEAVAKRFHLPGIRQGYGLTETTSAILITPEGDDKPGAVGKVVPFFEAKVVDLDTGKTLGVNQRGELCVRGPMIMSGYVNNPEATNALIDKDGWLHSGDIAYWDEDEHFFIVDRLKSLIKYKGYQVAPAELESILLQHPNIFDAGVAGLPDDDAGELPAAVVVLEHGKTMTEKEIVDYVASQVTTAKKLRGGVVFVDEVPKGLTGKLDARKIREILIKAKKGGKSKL
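Purified P. pyralis luciferase, 10 nM final, with Km-level 10 uM D-luciferin and 10 uM ATP in 50 mM Tris acetate pH 7.5, 10 mM Mg acetate, 0.01% Tween-20, 0.05% BSA; 6-point qHTS titration about 60 µM downward; luminescence read.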
NPC1 promoter act: NPC1 promoter activation; Huh7 NPC1 promoter luciferase reporter, 24 h; Potency, µM (top dose mostly 9.22 µM), inactives show at the top dose activation, actives largely listed as activators; 2.4% of 320,000 active; also: % of control where 0% means no effect; nearly all actives have a fitted effect of over 60% in size
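Readout is luciferase luminescence, reflecting NPC1 promoter activation in stably transfected Huh7 cells after 24 h compound exposure at 37 °C in reduced-serum medium with 10% FBS.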
ELG1 genotox: induces genotoxicity in HEK293T cells with luciferase-tagged ELG1 | HEK293T ELG1-luciferase reporter, luminescence, 16 h | Potency, µM (series often up to 46 µM), for inactives: at the highest dose activity change, positive = activation, usual class: activators | 1.3% of 330,000 active; also: % of control where 0% means no effect; nearly all actives have a fitted effect of over 60% in size
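HEK293T cells expressing luciferase-tagged ELG1 were treated with compound or DMSO for 16 hr at 37°C. Luciferase activity was then read after 30 min with ONE-Glo at room temperature; rising signal flags genetic stress.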
An asterisk follows results filed as active; ? = inconclusive; · = not tested or not shown; [ ] = remark or other dose. Calls follow the shape of the dose curve; as a rule, active = well fitted curve in the direction sought with a large enough effect; inconclusive = small, poorly fitted or top-dose-only effect, or another doubt; inactive = no such curve, though single readings can be large; an effect the other way counts as inactive or inconclusive. Potency is read from the fitted curve at half-maximal effect.

SMILES	Rab9 prom act	SMN2 splice enh	FLuc counter	NPC1 promoter act	ELG1 genotox
COC(C(=O)Nc1ccc(C(N)=O)cc1)c1ccccc1 (stereo not given)	-7.8%	15.8µM*	3.9%	1.4%	-1.7%
Cc1nc2c(s1)sc1ccccc12	6.6%	-6.3%	23.9µM*	12.4%	13.2%
COc1ccccc1Nc1nc(-c2sc(NC(=O)c3ccccc3)nc2C)cs1	6.4%	-5.3%	21.3µM*	-2.9%	-1.2%
Clc1ccc(Cl)c(OCc2cc(-c3ccccc3Cl)on2)c1	?	-3.1%	10.7µM*	?	14.1%
O=C(COC(=O)c1ccc2ccccc2n1)c1ccccc1	-3.2%	-20.4%	6.75µM*	-1.6%	-17.4%
O=C(CSc1nnc(NC(=O)c2ccc3c(c2)OCO3)s1)NCc1ccco1	0.708µM*	3.98µM*	0.757µM*	1.12µM*	?
COc1ccc(NC(=O)c2cc(-c3ccc(OC)c(OC)c3)nc3ccccc23)c(OC)c1	18.1%	·	7.57µM*	13.8%	-0.1%
COc1ccc(NC(=O)c2noc3c2CCC3)cc1	0.501µM*	10µM*	2.69µM*	1.41µM*	?
COc1cn(-c2ccccc2)nc1C(=O)Nc1ccc(C)cc1	?	·	8.49µM*	?	-7.4%
CCOC(=O)C(/C=C(\C#N)C(=O)OCC)=C(/N)N1CCN(c2ccccc2)CC1	-1.0%	0.6%	3.5%	-0.9%	2.0%
O=C(COc1ccc2ccccc2c1)NC1CC(=O)N(c2cccc(F)c2)C1 (stereo not given)	·	·	-2.1%	·	·
Cn1nccc1C(=O)Nc1ccc2c(c1)OCCO2	1.58µM*	·	12µM*	3.16µM*	?
COC(=O)[C@@H](NC(=O)O[C@@H]1C(=O)c2ccc(OC)cc2O[C@H]1c1ccc2c(c1)OCO2)C(C)C	·	2.0%	·	·	·
N#CCSc1nnc(-c2sc3ccccc3c2Cl)o1	12.2%	-23.2%	16.9µM*	0.9%	2.0%
Cc1ccc(SCC(=O)O/N=C(\N)c2ccncc2)cc1	1.4%	·	-7.8%	3.9%	1.9%
Cc1ccc(C(=O)Nc2ccc3ncccc3c2)cc1	0.1µM*	·	0.107µM*	?	?
O=C(O)c1ccc(N2Cc3ccccc3C2)cc1O	27.3%	-6.0%	23.9µM*	20.8%	2.5%
Cc1ccc(Cc2cnc(NC(=O)C3CCCO3)s2)cc1 (stereo not given)	1.26µM*	14.1µM*	3.01µM*	1.12µM*	?
O=C(CCC1N=C2c3ccccc3N=C(SCc3cccc(F)c3)N2C1=O)NCCc1ccccc1 (stereo not given)	·	·	-4.3%	·	·
COc1cc(Cl)c(NC(=O)c2cc(CN3CCCC3)on2)c(OC)c1	·	-2.4%	-2.2%	·	·
CCOCCCNC(=O)c1c(NC(=O)c2cc(=O)c3cc(C)c(C)cc3o2)sc2c1CCC2	·	?	0.6%	·	·
Cc1noc(C)c1C(=O)Nc1ccc(N(C)C)cc1	4.4%	·	0.9%	5.6%	16.5%
CCc1ccc(N(C(=O)CCC(=O)Nc2cc(C)on2)C(C(=O)NC(C)(C)C)c2ccc(OC)cc2)cc1 (stereo not given)	-2.0%	·	23.9µM*	1.5%	-7.5%
CC1CCC/C(=N\NC(=O)Nc2ccccc2)C1 (stereo not given)	0.8%	·	15.1µM*	-1.0%	5.6%
Clc1ccc(OCc2nc(-c3ccncc3)no2)c(Cl)c1	0.631µM*	15.8µM*	2.13µM*	0.891µM*	7.31µM*
SMILES	Rab9 prom act	SMN2 splice enh	FLuc counter	NPC1 promoter act	ELG1 genotox
O=C(/C=C/c1ccccc1)N1CCC[C@H]1CO	0.3%	-7.6%	-21.5%	-1.1%	3.9%
COCCNC(=O)c1cc(-c2ccc3c(c2)OCO3)on1	2.51µM*	11.2µM*	6.75µM*	1.58µM*	?
Nc1c(C(=O)Nc2ccccc2F)sc2nc(-c3ccco3)ccc12	?	-19.4%	?	?	?
O=C(/C=C/c1ccco1)Nc1nnc(-c2ccco2)s1	19.5%	·	0.4%	0.2%	5.4%
Cc1ccc(Sc2ccc(N3CCC(C(=O)Nc4ccc(C)c(F)c4)CC3)nn2)cc1	·	7.4%	-18.6%	·	·
COc1ccccc1Nc1nc(C)cs1	6.7%	?	26.9µM*	-2.0%	-1.6%
COc1ccc(NC(=O)c2ccc(OCC3CCCO3)cc2)cc1OC (stereo not given)	17.0%	·	15.1µM*	-0.7%	10.3%
COc1ccccc1CNC(=O)c1c(O)nc2c(C)cccn2c1=O	·	-3.8%	-3.5%	·	·
CCOC(=O)C(C)Sc1nnc(NC(=O)c2ccc3c(c2)OCO3)s1 (stereo not given)	-5.2%	17.5%	16.9µM*	3.2%	13.1%
CCOC(=O)c1c(NC(=O)COc2cccc(C(F)(F)F)c2)sc2c1CCCCC2	·	-5.9%	-14.8%	·	·
COc1ccc(C2=C(Nc3ccc(Br)c(C)c3)c3ccccc3C2=O)cc1	·	-15.3%	-1.2%	·	·
CCOC(=O)Cc1csc(NC(=O)c2ccc(Br)cc2)n1	-0.3%	·	21.3µM*	1.0%	-2.9%
CN(C)c1ccc(CNc2ncc(Br)cc2Br)cc1	7.0%	16.5%	19µM*	18.6%	10.9%
Cc1cccc(OCC(=O)N(Cc2sccc2C)C2CCS(=O)(=O)C2)c1 (stereo not given)	·	-0.8%	-0.1%	·	·
COC(=O)C1OC(=O)C2O[C@@]23[C@]2(C)C(OC(C)=O)CC4C(C)(C)C(=O)CC[C@]4(C)C2CC[C@@]13C (stereo not given in full)	·	12.3%	·	·	·
CN1CCc2c(cc(O)c(O)c2Cl)C(c2cccc(Cl)c2)C1 (stereo not given)	·	-1.2%	·	·	·
O=C(Nc1ccc(N2CCN(c3ncccc3C(F)(F)F)CC2)nc1)c1cccs1	-15.9%	·	?	-6.4%	-22.8%
c1ccc(CCc2nc3ccccc3[nH]2)cc1	?	·	16.9µM*	?	?
CC(C)n1nnnc1SCC(=O)Nc1ccc2c(c1)OCCO2	?	·	16.9µM*	3.16µM*	?
